Screening data from PubChem.
Pol eta inh: DNA polymerase eta (human) inhibition | recombinant Pol eta, fluorescent DNA replication assay | Potency, µM (highest dose often 114 µM), inactives show at the highest dose activity change, negative = inhibition, most hits filed as inhibitors | actives 1.2% (n = 390,000) | AID 588591; note: potency is the fitted concentration of half-maximal effect; % is set by controls: 0 for no effect and ±100 for the full control effect
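Fluorescent replication assay: 50 nM final substrate added after a 15 min room-temperature compound preincubation with 10 nM enzyme. Signal taken at 0 min and again at 10 min.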
Pol kappa inh: DNA polymerase kappa (human) inhibition; Q9UBT6; purified Pol kappa, fluorescent DNA synthesis assay, 10 min; Potency, µM (top dose mostly 107 µM), without a hit: at the top dose activity, negative = inhibition, most hits filed as inhibitors; actives 0.53% (n = 400,000); AID 588579; note: potency is the fitted concentration of half-maximal effect; % is set by controls: 0 for no effect and ±100 for the full control effect
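10 nM Pol kappa was preincubated with compounds for 15 min at room temperature. Reaction started with 50 nM (final) substrate. Fluorescence read kinetically at 0 and 10 min.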
Pol iota inh: inhibitors of human DNA polymerase iota; Q9UNA4; Pol iota fluorescent replication assay, 10 min; Potency, µM (highest dose often 115 µM), inactives show at the highest dose activity, negative = inhibition, most hits filed as inhibitors; actives 1% (n = 390,000); AID 588590; note: potency is the fitted concentration of half-maximal effect
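Fluorescent replication assay read twice, at 0 min and 10 min after adding 50 nM (final) substrate. Enzyme (10 nM) and compounds were first incubated 15 min at room temperature; enzyme-free buffer wells were negative controls.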
WRN helicase inh: blocks human WRN helicase. Q14191. WRN helicase unwinding, fluorescent forked duplex, kinetic. Potency, µM (top dose mostly 114 µM), without a hit: top-dose activity change, negative = inhibition, usual class: inhibitors. actives 0.46% (n = 360,000). AID 651768; note: potency is the fitted concentration of half-maximal effect; % is set by controls: 0 for no effect and ±100 for the full control effect; nearly all actives have a fitted effect of over 55% in size
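Kinetic red-fluorescence monitoring (525/598 nm) tracks WRN helicase activity after 100 nM fluorophore-quencher forked duplex and 2 mM ATP are added to 20 nM enzyme pretreated 15 min at room temperature with compound.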
PI5P4Ka inh: blocks human PI5P4K alpha kinase activity | P48426 | PI5P4Kalpha enzyme, ADP-Glo luminescence, 60 min; stronger effect = lower value | max response, % | actives 1.2% (n = 330,000); active = max response of -50% or lower; inconclusive = between -30% and -50%; inactive = -30% or higher; note: value at the top dose of about 77 µM; % is set by controls: 0 for no effect and ±100 for the full control effect
Target sequence (P48426 whole entry, looked up): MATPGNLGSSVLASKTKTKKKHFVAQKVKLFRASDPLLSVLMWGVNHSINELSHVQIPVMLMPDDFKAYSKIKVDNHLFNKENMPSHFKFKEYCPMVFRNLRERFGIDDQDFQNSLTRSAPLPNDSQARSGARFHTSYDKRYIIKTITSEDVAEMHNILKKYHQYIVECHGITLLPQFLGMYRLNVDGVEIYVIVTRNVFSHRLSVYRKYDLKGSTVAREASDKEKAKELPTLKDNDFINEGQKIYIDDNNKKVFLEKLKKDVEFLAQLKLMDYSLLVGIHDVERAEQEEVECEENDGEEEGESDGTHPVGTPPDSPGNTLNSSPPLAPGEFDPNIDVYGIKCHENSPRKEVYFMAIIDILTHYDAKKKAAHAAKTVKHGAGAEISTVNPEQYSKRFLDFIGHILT
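Controls without substrate or without enzyme flank wells where PI5P4Kalpha converts substrate using 5 microM ATP (final). Incubation lasts 60 minutes at room temperature; ADP formed is read by ADP-Glo luminescence.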
POLB inh: DNA polymerase beta (human) inhibition; P06746; Pol beta primer extension/strand displacement, fluorescence kinetic; Potency, µM (doses to about 114 µM), inactives show at the highest dose activity change, negative = inhibition, usual class: inhibitors; actives 1.3% (n = 340,000); note: potency is the fitted concentration of half-maximal effect; % is set by controls: 0 for no effect and ±100 for the full control effect
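Kinetic readout of DNA synthesis with strand displacement by Pol beta. Compound and 10 nM enzyme sit 15 min at room temperature; 50 nM substrate starts the reaction, read immediately and at 10 min.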
The depositor's hits bear a star; ? = inconclusive; / = no result given; [ ] = another dose, or the depositor's remark. Sampled rows, rich in hits. Any-hit rate of the full collection: about 2.8%. Unless noted, calls come from the whole dose curve; as a rule, active = well fitted curve in the direction sought with a large enough effect; inconclusive = small, poorly fitted or top-dose-only effect, or another doubt; inactive = no such curve, though single readings can be large; an effect the other way counts as inactive or inconclusive.

SMILES	Pol eta inh	Pol kappa inh	Pol iota inh	WRN helicase inh	PI5P4Ka inh	POLB inh
CC1Cc2ccccc2C[N+]1(C)CC(=O)c1ccc(I)cc1 (stereo unspecified)	/	-3.4%	3.6%	/	/	/
CC(C)(C)c1ccc(-c2nnc(N)o2)cc1	0.8%	-12.2%	-13.5%	-2.2%	6.4	15.3%
CC1(C)Cc2c(C#N)c(NCc3ccco3)nc(-c3ccco3)c2CO1	14.1µM*	-44.7%	?	-23.8%[57.1 µM]	?	?
CCCS(=O)(=O)NC(=O)C1(C)CCCN(C(=O)c2ccc(F)cc2Cl)C1 (stereo unspecified)	/	/	/	5.1%	-1.7	/
Cc1cc(C)c2c(=O)n(CC(=O)N3CCC(N4CCCCC4)CC3)sc2n1	-14.0%	-5.8%	17.2%	2.2%	-80.7*	31.5%
COc1ccc(CNc2ncnc3ccc(-c4ccccc4OC)cc23)c(OC)c1	/	-3.9%[60.1 µM]	/	/	/	/
O=c1cc2nc(-c3ccccc3F)nc(SCc3ccc(Br)cc3)n2[nH]1	?	?	?	/	/	31.6µM*
Cc1ccc(S(=O)(=O)N2C[C@H]3C(=O)C[C@@H](c4ccc(Cl)cc4)N(S(=O)(=O)c4ccc(C)cc4)[C@H]3C[C@H]2c2ccccc2)cc1	/	/	/	-4.7%	-0.9	/
CCc1ccc(NC(=O)CC2C(=O)N(c3ccccc3)C(=O)N2C(C)C)cc1 (stereo unspecified)	-3.3%	1.9%	17.0%	/	/	5.4%
Cc1ccc(-c2cc(C(=O)N/N=C/c3ccccc3)n[nH]2)o1	-2.0%	0.0%	12.2%	4.5%	-1.2	?
Cc1nc(C)c(-c2csc(Nc3ccc(N)cc3)n2)s1	-21.9%	-16.3%	-6.4%	-8.1%	-0.1	-27.8%
COc1ccc(-n2c(=O)c3c(c4cc(OC)ccc4n3C)n(Cc3c(F)cccc3Cl)c2=O)cc1	-1.9%	1.1%	21.3%	/	/	18.7%
COc1ccc(C2=NOC(C(=O)Nc3ccc4c(c3)OCO4)C2)cc1OC (stereo unspecified)	-20.1%	2.3%	16.4%	-1.8%	-13.9	0.1%
O=C(O)CNS(=O)(=O)c1ccc2c3c(cccc13)C(=O)N2	31.6µM*	?	?	56.2µM*	-16.2	9.5%
COc1ccc(CCNc2c3ccccc3nc3ccccc23)cc1OC	?	?	?	-4.0%[11.6 µM]	-3.5	6.31µM*
CCOc1ccccc1NC(=O)C(C)Sc1nc(-c2ccccc2)c(C#N)c(=O)[nH]1 (stereo unspecified)	3.0%	-9.7%	-25.1%	/	/	3.5%
O=C(Nc1ccc(F)cc1F)C1CCN(S(=O)(=O)c2cccnc2)CC1	3.9%	-7.3%	-5.0%	-2.1%	0.8	45.7%
COc1cccc(CNC(=O)CCn2cnc3ccccc3c2=O)c1	-10.0%	-4.6%[60.1 µM]	?	/	/	14.1µM*
COc1cc(/C=N/NC(=O)c2ccc(NS(=O)(=O)c3cccs3)cc2)cc(OC)c1O	-28.0%	-8.2%	-26.6%	-13.1%	-59.8*	/
O=c1c(-c2ccccc2)coc2cc(O)cc(O)c12	/	1.78µM*	/	/	/	/
CC(OC(=O)c1ccc(-n2cnnn2)cc1)C(=O)Nc1ccc(F)c(F)c1F (stereo unspecified)	56.2µM*	?	39.8µM*	-17.9%	0.3	/
CCc1cc(C(=O)Nc2cc(S(=O)(=O)N3CCOCC3)ccc2N2CCN(CC)CC2)sc1C	-8.8%	-4.3%	3.9%	-7.2%	11.3	/
O=C(N/N=C/c1ccc(OC(F)F)cc1)c1ccc(Br)cc1	-14.1%	-3.2%	-13.8%	-6.2%	-0.7	79.4µM*
CCOC1=C2[C@H](c3ccc(CC)cc3)N(S(=O)(=O)c3ccc(C)cc3)C[C@H]2C(C#N)(C#N)C(C#N)(C#N)C1	/	/	/	-5.9%	?	/
O=C(O)CCCCCNC(=O)c1ccccc1Br	-11.7%	3.0%	-16.4%	-5.0%	/	38.3%
SMILES	Pol eta inh	Pol kappa inh	Pol iota inh	WRN helicase inh	PI5P4Ka inh	POLB inh
Oc1c(N=Nc2nn[nH]n2)ccc2ccccc12	/	/	/	-32.1%[57.1 µM]	-81.6*	/
Cc1cc(C)n2nc(C(=O)N/N=C/c3ccccc3Cl)nc2n1	-0.1%	-1.7%	43.0%	3.4%	-6.6	22.2%
Cc1ccc(NC(=O)COc2ccccc2C(N)=O)cc1S(=O)(=O)N1CCCCCC1	-27.8%	-4.0%	15.3%	-6.7%	-3.5	/
CC(C)NC(=S)NNc1nc2ccccc2s1	-20.9%	2.0%	41.0%	?	-66.5*	1.5%
CCOc1ccccc1N(CC(=O)NCCSCc1ccco1)S(=O)(=O)c1ccccc1	?	?	?	-34.6%	-6.2	28.2µM*
CC1=CC(=O)C=CC1=Nc1ccc(N(C)C)cc1	/	/	/	-2.4%[57.1 µM]	-94.9*	/
O=C(O)C1(C(=O)O)CCC1.[NH2-].[NH2-].[Pt+2]	/	8.91µM*	/	/	/	/
COc1ccc(N(CCN2C(=O)c3ccccc3C2=O)C(=O)c2cccc([N+](=O)[O-])c2)cc1	?	2.5%[60.1 µM]	-15.0%	0.2%	-0.1	0.159µM*
O=C1NC(=O)/C(=C\c2ccc(Oc3cnccn3)cc2)S1	-7.1%	-2.5%	51.0%	-7.6%[57.1 µM]	-3.0	-0.1%
Cc1ccccc1Cn1c(C)c(CNCc2ccccc2)c(C(=O)O)c1C	-22.6%	-6.9%	4.3%	/	/	8.0%
Nc1c(Cl)c(Cl)nc(C(=O)OCC(=O)N2CCCC2=O)c1Cl	?	-11.4%	?	-13.0%	-21.7	/
Cc1[nH]c2ccccc2c1C1=CC(=O)C=CC1=O	?	-10.9%	?	56.2µM*	-97.0*	/
O=C(COC(=O)C12CC3CC(CC(Br)(C3)C1)C2)N1CCOCC1	-12.1%	0.8%	12.8%	21.1%	4.8	8.7%
COc1ccc(/C=C2/CC/C(=C\c3ccc(OC)c(OC)c3OC)C2=O)c(OC)c1OC	?	-13.9%	9.2%	-4.3%	1.2	?
COc1ccc(C2=CC3=C(Br)C(=O)C(C)(O)C(=O)C3=CO2)cc1 (stereo unspecified)	?	?	?	?	-83.3*	39.8µM*
CC1=NN(c2ccccc2)C(=O)/C1=C\c1cc(C)n(-c2ccccc2)c1C	-24.9%	-2.2%	12.5%	-0.2%	9.2	-19.7%
O=C(Cn1nnc(-c2ccc(Cl)cc2)n1)NCc1ccco1	-9.4%	?	39.8µM*	-8.6%	-24.5	?
CC1CCC(NC(=O)COC(=O)c2ccc3ncsc3c2)CC1 (stereo unspecified)	-3.3%	-0.6%	?	12.7%	-8.4	/
CCc1ccc(OCC(=O)NNC(=O)c2ccc(NC(=O)C3CC3)cc2)cc1	?	-8.2%	79.4µM*	-34.8%	-0.2	31.6µM*
